An excerpt weighted towards active compounds, which were near 21% of everything screened.
DRD3 antagonist: antagonists of human D3 dopamine receptor; D3R cells, DiscoveRx beta-arrestin luminescence, antagonist mode; hits give low values; max response, negative = inhibition, %; 2.5% of 360,000 active; AID 652054; in the data active means max response below about -50%; inconclusive means no clear call, values can overlap the other calls; further: on the % scale 0 is the no-effect control and ±100 the full control effect
Target sequence (P35462 whole entry, looked up): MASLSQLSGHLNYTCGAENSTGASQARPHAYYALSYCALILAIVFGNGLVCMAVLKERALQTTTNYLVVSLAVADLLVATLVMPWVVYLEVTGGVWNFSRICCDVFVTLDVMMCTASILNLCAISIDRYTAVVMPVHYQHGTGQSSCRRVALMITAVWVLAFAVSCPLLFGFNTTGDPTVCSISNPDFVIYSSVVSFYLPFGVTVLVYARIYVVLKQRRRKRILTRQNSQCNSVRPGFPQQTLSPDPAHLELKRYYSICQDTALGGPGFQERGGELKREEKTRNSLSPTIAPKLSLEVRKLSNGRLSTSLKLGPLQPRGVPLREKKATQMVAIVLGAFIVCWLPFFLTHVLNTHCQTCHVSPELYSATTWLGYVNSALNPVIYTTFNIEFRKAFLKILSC
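Cells plated overnight at 1500 cells/well, then exposed to library compounds with dopamine controls for 90 minutes at 37 degrees C. DiscoveRx reagent added for 30–60 minutes at room temperature; luminescence read, quantitative HTS format.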
DT40 TDP1 CPT: growth inhibition of DT40 Tdp1-/-;hTDP1 cells with camptothecin (screen for TDP1 inhibitors). AID 686979. chicken DT40 Tdp1-/-;hTDP1 cells + 20 nM CPT, ATP luminescence, 48 h. Potency, µM (highest dose often 46.2 µM), without a hit: at the highest dose activity change, negative = growth inhibition, usual class: inhibitors. 12% of 420,000 active; further: potency means the concentration at half of the fitted maximal effect; on the % scale 0 is the no-effect control and ±100 the full control effect; nearly all actives have a fitted effect of over 55% in size
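Chicken DT40 Tdp1-/- cells stably complemented with human TDP1 were seeded at 400 cells/well in medium containing 20 nM camptothecin, exposed to pin-transferred compounds, and grown at 37 °C for at least 48 hr. Viability was read as ATP luminescence.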
DRD3 agonist: agonists of human D3 dopamine receptor | 0.58% of 410,000 active | max activation, % | D3R DiscoveRx beta-arrestin cells, luminescence, 90 min | AID 652048 | P35462; in the data active means max activation above about 30%; further: 0% is about no effect
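Agonist-mode cell screen: cells plated at 1500/well and incubated overnight at 37 °C, then exposed to library compounds for 90 min at 37 °C. Detection reagent was added for 30–60 min at room temperature, and luminescence was read.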
TDP1 cell noCPT: qHTS for Inhibitors of human tyrosyl-DNA phosphodiesterase 1 (TDP1): qHTS in cells in absence of CPT; 15% of 420,000 active; DT40 Tdp1-/- hTDP1 cells, no CPT, ATP luminescence, 48 h; AID 686978, 2013; Potency, µM (doses to about 46.2 µM), without a hit: at the highest dose activity change, negative = growth inhibition, most hits filed as inhibitors; further: potency means the concentration at half of the fitted maximal effect; on the % scale 0 is the no-effect control and ±100 the full control effect; nearly all actives have a fitted effect of over 55% in size
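Readout: luminescence from CellTiter-Glo after 30 min in the dark at RT. Cells: DT40 Tdp1-/- with stable hTDP1, 400/well. Exposure: compounds alone, ≥48 hr, 37 °C.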
ClpP mod: qHTS Assay for Activators of ClpP. ATP-dependent Clp protease proteolytic subunit (Bacillus subtilis (strain 168)), P80244. purified B. subtilis ClpP, FRET peptide cleavage, 20 min. Potency, µM (titrated, usually from 57.5 µM), inactives show at the top dose activity change, negative = active. 1.9% of 340,000 active. AID 651965, 2013; active means well fitted falling curve with a large enough effect; inconclusive means small, poorly fitted or top-dose-only effect; inactive means no such curve, though single readings can be large or run the other way; further: potency means the concentration at half of the fitted maximal effect; the source files actives as falling curves though it sought activators and does not explain the sign; nearly all actives have a fitted effect of over 65% in size
Target sequence (P80244 whole entry, looked up): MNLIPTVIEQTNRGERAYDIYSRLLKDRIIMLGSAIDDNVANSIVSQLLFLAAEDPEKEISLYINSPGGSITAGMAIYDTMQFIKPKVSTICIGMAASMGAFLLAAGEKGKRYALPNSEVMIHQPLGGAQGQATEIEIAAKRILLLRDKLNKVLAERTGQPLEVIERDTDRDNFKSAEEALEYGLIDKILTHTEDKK
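ClpP 10 microg/mL final, pH 8 Tris/KCl buffer with BSA, glycerol, Tween-20; compound pinned in; FRET-FV substrate; RT 20 min; Ex320/Em430; ΔFRET vs ADEP 5.8 microM, DMSO, no enzyme.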
IL1B secr inh: blocks inflammasome-driven IL-1 beta release | THP-1 LPS/ATP IL-1B secretion, AlphaLISA, 16 h; hits give low values | activity change, % at 57.5 µM | 4.7% of 360,000 active | AID 743279; in the data active means activity change below about -50%; inconclusive means mostly about -30% to -49%; further: on the % scale 0 is the no-effect control and ±100 the full control effect
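Secreted IL-1B measured by AlphaLISA bead assay after 16 h compound exposure of THP-1 cells; compounds (final up to 57.5 uM) added 1 h before LPS (250 ng/mL) and ATP (1.25 mM) stimulation; lower signal means less secretion.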
An asterisk follows results filed as active; ? = inconclusive; . = no result shown; [ ] = dose if it differs, or a comment. Unless noted, the call rests on the fitted dose curve; in most records, active means well fitted inhibition curve with a large enough effect; inconclusive means small, poorly fitted or top-dose-only effect; inactive means flat fitted curve, though single readings scatter.

SMILES | DRD3 antagonist | DT40 TDP1 CPT | DRD3 agonist | TDP1 cell noCPT | ClpP mod | IL1B secr inh
CN=c1scc(-c2ccc(Br)cc2)n1C | 0 | -11% | 6 | -28% | ? | -10
COc1cc(OCc2ccccc2)c(C(=O)/C=C/c2ccc3c(c2)OCO3)c(OC)c1OC | 1 | ? | -2 | ? | . | -91*
COc1ccccc1C1CCN(Cc2cccc3ccccc23)CC1 | -10 | ? | -47 | 16µM* | -3% | 10
N#C/C=C(/N)N1CCN(c2ccc(Cl)c(Cl)c2)CC1 | 28 | ? | 0 | 16µM* | 1% | ?
O=C(NC1CCN(S(=O)(=O)c2ccc(F)cc2)CC1)c1ccc(F)cc1 | 1 | -1% | -2 | 5% | -1% | -54*
Cc1ccc(NC(=O)CN2c3cccc4cccc(c34)S2(=O)=O)cc1 | -9 | 23µM* | -9 | ? | -27% | -17
Cc1ccc(Cl)cc1-n1ncc2c(NCc3ccc(F)cc3)ncnc21 | . | ? | 9 | ? | -7% | .
CC(C)C[C@@H](CN1CCCC1CN1C(=S)NC[C@@H]1Cc1ccccc1)N1C[C@H](Cc2ccccc2)N(CCc2ccccc2)C1=S (some centres not stated) | -7 | ? | -10 | 9.2µM* | -5% | 11
CC1(C(=O)Nc2cccc(C(F)(F)F)c2)Cc2c(-c3cccc(C(N)=O)c3)ccnc2O1 (configuration not stated) | 0 | -100% | -2 | 6.5µM* | -5% | 24
CC(=O)Nc1ccc(-c2csc(NCc3ccco3)n2)cc1 | -12 | -13% | -9 | -25% | -4% | -22
COc1ccc(C(=O)NNC(=O)c2cc3cc([N+](=O)[O-])ccc3oc2=O)cc1OC | -53* | -6% | -23 | -3% | -1% | 6
Cc1ccc(C(=O)C=Cc2ccc3c(c2)OCO3)c(C)c1 | 0 | ? | -1 | ? | -2% | ?
CCN(CC)c1ccc(-n2cc3c(=O)n(C)c(=O)n(C)c3c2)cc1 | -55* | ? | -4 | ? | 35µM* | 47
CCc1cccc2c1NC(=O)C21OCCO1 | 7 | 7% | -1 | -23% | -1% | 19
Cc1ccc(C2C=C(c3ccccc3)Nc3ncnn32)cc1 (configuration not stated) | 24 | ? | 7 | ? | 5% | -21
CCc1ccccc1NC(=O)CNCC(=O)Nc1ccccc1CC | -6 | -20% | -6 | -18% | . | -3
CNC(=O)C1CC(=O)N(c2ccc(OCC(=O)Nc3ccc(F)cc3)cc2)C1 (configuration not stated) | 4 | 1% | -5 | -24% | . | 28
C=CCn1c(=N)n(CC(=O)c2ccc(Cl)cc2)c2ccccc21 | -14 | 9.2µM* | -9 | ? | -6% | -90*
Cc1cc(/C=N/NC(=O)c2cccc([N+](=O)[O-])c2)c(C)n1-c1ccc(Cl)cc1Cl | 0 | ? | -18 | ? | -4% | -61*
COc1ccc(CNC(=O)C2CCCN2c2nc(C)c3ccccc3n2)cc1 (configuration not stated) | . | 0%[9.04 µM] | . | -21% | . | .
CCC1=C(CC2NCCc3ccccc32)CC2c3cc(OC)c(OC)cc3CCN2C1 (configuration not stated) | -8 | 1.2µM* | -11 | 1.6µM* | -30% | -92*
Clc1ccc(Nc2nc(N3CCOCC3)nc(N3CCOCC3)n2)cc1Cl | -4 | ? | 4 | 9.2µM* | -3% | -28
COc1ccc(N2CCN(CCNC(=O)Nc3cc(Cl)ccc3OC)CC2)cc1 | ? | ? | -4 | ? | -1% | -7
COc1ccc(-n2ccnc(NCc3ccc(Cl)cc3)c2=O)cc1 | . | ? | -15 | 15µM* | -8% | .
N#Cc1ccsc1NC(=O)CCN1CCN(C(c2ccccc2)c2ccccc2)CC1 | -4 | 29µM* | -16 | 26µM* | . | -17
SMILES | DRD3 antagonist | DT40 TDP1 CPT | DRD3 agonist | TDP1 cell noCPT | ClpP mod | IL1B secr inh
Fc1ccc(-n2ncc3c(NCCC4=CCCCC4)ncnc32)cc1 | . | ? | 5 | ? | -28% | .
CCCN1CCN(CCNC(=O)Nc2cc(Cl)c(OC)cc2OC)CC1 | . | -22% | -8 | 10% | -5% | .
CN(CCOc1ccccc1)C(=O)C1CCN(C(=O)c2ccc(F)cc2)CC1 | 6 | ? | 1 | ? | 22µM* | 10
O=C(CSc1nnc(-c2cccc(Br)c2)o1)N1CCNC1=O | 0 | -25% | 5 | 0% | 1% | 0
CC1(C)OC2OC(C(=O)N/N=C/c3cc(Br)ccc3O)C3OC(C)(C)OC3C2O1 (configuration not stated) | 2 | 15µM* | 13 | 15µM* | -20% | 0
CC[C@@]1(C(=O)OC)N[C@H](CN(C)C(=O)COC)[C@@H]2C(=O)N(C)C(=O)[C@@H]21 | 3 | 0% | 2 | -10% | 2% | 12
COc1ccc(CNS(=O)(=O)CCNCCc2ccccc2)cc1 | 9 | 2% | -23 | ? | 0% | -6
CC(C)c1ccc2nc(N)sc2c1 | 5 | 20% | 0 | 26µM* | . | 2
Cc1ccc(OCCNC(=O)c2cccc(Oc3ccc(C(F)(F)F)cc3[N+](=O)[O-])c2)cc1 | 1 | ? | 0 | 16µM* | 1% | -11
CC(C)Cc1nnc(NC(=O)CCC(=O)N2CCN(c3ccc(Cl)cc3)CC2)s1 | 17 | 21µM* | 3 | -17% | 0% | ?
O=C(Nc1ccc(N2CCN(C(=O)c3ccccc3F)CC2)cc1)c1cncc(Br)c1 | 7 | ? | 15 | 18µM* | -1% | -58*
Cc1cc(=O)n(C(C)c2ccccc2)n1C(C)c1ccccc1 (configuration not stated) | 15 | -29% | 5 | ? | -26% | 10
CCN(CC)CCCNC(=O)c1sc2nc3n(c(=O)c2c1C)CCCCC3 | . | -16% | -12 | ? | -1% | .
COc1ccc(CN=Cc2c(O)[nH]c3ccccc23)cc1 | -8 | ? | 0 | ? | . | -5
COc1ccc(F)cc1C(=O)C1CCCN(C(=O)CCN2CCCCO2)C1 (configuration not stated) | -2 | -17% | -1 | -26% | -9% | 2
O=C(NCCCN1CCN(c2ccc(F)cc2)CC1)Nc1ccccc1Cl | . | 21µM* | -19 | ? | -3% | .

Assay outcomes (PubChem BioAssay)
